Mtb MenB inh: inhibitors of Mycobacterium tuberculosis MenB enzyme; actives 0.43% (n = 100,000); MenB enzyme assay, absorbance read-out; inhibition, % (test concentration not listed); P9WNP5; in the data active means inhibition above about 21%, passing the limit was not always enough
Target sequence (P9WNP5 whole entry, looked up): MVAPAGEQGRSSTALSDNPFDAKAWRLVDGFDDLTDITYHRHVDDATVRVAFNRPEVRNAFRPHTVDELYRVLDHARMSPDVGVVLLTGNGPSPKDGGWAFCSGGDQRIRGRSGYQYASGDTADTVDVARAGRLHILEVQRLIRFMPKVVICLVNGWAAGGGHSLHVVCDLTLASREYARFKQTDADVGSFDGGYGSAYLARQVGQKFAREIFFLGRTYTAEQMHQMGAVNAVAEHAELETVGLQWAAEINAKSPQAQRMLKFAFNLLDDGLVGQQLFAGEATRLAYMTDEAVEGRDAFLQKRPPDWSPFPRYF
PV pol inh: poliovirus RNA polymerase inhibition; P03300; poliovirus polymerase elongation, fluorescence polarization; hits give low values; % elongation, % (compound at 16.7 µg/mL); actives 0.66% (n = 150,000); AID 588519; in the data active means % elongation below about 90%
MbtI inh: inhibitors of Mycobacterium tuberculosis siderophore enzyme MbtI; actives 0.89% (n = 100,000); inhibition, % (test concentration not listed); AID 493033; purified MbtI enzyme, fluorescence intensity read-out; in the data active means inhibition mostly above about 56%, no sharp cut-off; inactive means mostly below about 77%
* hit, by the source's call. In the library only some 1.4% were active in any assay of this set; here they are far more common.

Results for S=c1n(CN2CCCCC2)nc2n1CCCCC2 ?
Mtb MenB inh: -2; PV pol inh: 95; MbtI inh: 0

How did O=C(O)CSc1ccccc1Cl do in these assays?
Mtb MenB inh: -29; PV pol inh: 105; MbtI inh: 11

Results for CS(=O)(=O)N(CCc1ccccc1)CC(=O)N1CCOCC1 ?
Mtb MenB inh: 34*; PV pol inh: 102; MbtI inh: 0

How did Cc1occc1C(=O)N/N=C/c1cn(-c2ccccc2)nc1-c1ccccc1 do in these assays?
Mtb MenB inh: -17; PV pol inh: 100; MbtI inh: -5

How did CCn1c(O)c(N=NC(N)=S)c2ccccc21 do in these assays?
Mtb MenB inh: -66; PV pol inh: 76*; MbtI inh: 78

Results for O=C(CCS(=O)(=O)c1ccc2c(c1)CCN2C(=O)C1CC1)NCc1ccccc1 ?
Mtb MenB inh: -4; PV pol inh: 102; MbtI inh: -16

How did CC(C)(C)OC(=O)N1CCC(c2nc3c(nnn3Cc3ccccc3Cl)c(=O)[nH]2)CC1 do in these assays?
Mtb MenB inh: -17; PV pol inh: 104; MbtI inh: -10

Results for O=C(Nc1ccccc1)N(Cc1nnc2n1CCCCC2)c1ccc(I)cc1 ?
Mtb MenB inh: -7; PV pol inh: 90*

Results for COc1cc(C(=O)NC2CCCc3ccccc32)ccc1OCc1c(C)noc1C (centres undefined) ?
Mtb MenB inh: -22; PV pol inh: 100; MbtI inh: -5

What do the screens show for `O=C(CN1C(=O)c2ccccc2C1=O)OCc1cc(=O)n2cc(Br)ccc2n1`?
Mtb MenB inh: -3; PV pol inh: 97; MbtI inh: -2

Results for O=C(Oc1ccc(Br)cc1)C1CCC(N2C(=O)C3C4C=CC(C4)C3C2=O)CC1 (centres undefined) ?
Mtb MenB inh: -22; PV pol inh: 101; MbtI inh: -7

What do the screens show for `COc1ccccc1N1CCN(C(=O)c2ccccc2C(F)(F)F)CC1`?
Mtb MenB inh: -5; PV pol inh: 100; MbtI inh: -9

What do the screens show for `CCOn1c(=O)c(-c2ccccc2)[n+]([O-])c2ccccc21`?
Mtb MenB inh: -15; PV pol inh: 103; MbtI inh: 2

What do the screens show for `CC(C)(C)Nc1nc2c(s1)CCCC2`?
Mtb MenB inh: 9; PV pol inh: 101; MbtI inh: 78*

How did Cc1ccc(C(=O)Nc2nncs2)cc1 do in these assays?
Mtb MenB inh: 26*; PV pol inh: 101; MbtI inh: 16

What do the screens show for `C/C(=N\NC(=S)NC1CCCCC1)c1ccc(O)cc1`?
Mtb MenB inh: -5; PV pol inh: 92; MbtI inh: 90*

Results for O=C(NCc1ccccc1F)c1cc(=O)c2ccccc2o1 ?
Mtb MenB inh: 1; PV pol inh: 104; MbtI inh: -5

How did Cc1ccc2nc(NNC(=O)c3ccccc3)sc2c1 do in these assays?
Mtb MenB inh: -53; PV pol inh: 103; MbtI inh: 4

What do the screens show for `O=c1[nH]nc(Sc2ncn[nH]2)c(=O)[nH]1`?
Mtb MenB inh: -8; PV pol inh: 98; MbtI inh: 10

What do the screens show for `O=C1CSCC(=O)N1c1ccc(Cl)cc1`?
Mtb MenB inh: 11; PV pol inh: 93; MbtI inh: 4

How did O=c1c2c(nc3cc(-c4ccco4)[nH]n13)CCCC2 do in these assays?
Mtb MenB inh: 33*; PV pol inh: 104; MbtI inh: 89

How did Cc1ccccc1Nc1nc(N)nc(COC(=O)CCCN=C2NS(=O)(=O)c3ccccc32)n1 do in these assays?
Mtb MenB inh: -1; PV pol inh: 86*; MbtI inh: -8

Results for CC(Sc1cccc[n+]1[O-])C(=O)NCC1CCCCC1 (centres undefined) ?
Mtb MenB inh: 5; PV pol inh: 100; MbtI inh: 81*

Results for CCCSc1nc(-c2ccccc2)[nH]c1S(=O)(=O)c1ccc(C)cc1 ?
PV pol inh: -16*

What do the screens show for `O=C(O)CCn1cccc1`?
Mtb MenB inh: -14; PV pol inh: 102; MbtI inh: 0

Results for Cc1cc(C(=O)NN2C3CSC2CS3)no1 ?
Mtb MenB inh: 75*; PV pol inh: 99; MbtI inh: -4

What do the screens show for `Cc1cc(=O)oc2cc(OCC(=O)Oc3ccc4c(c3)OCO4)ccc12`?
Mtb MenB inh: 0; PV pol inh: 83*; MbtI inh: 73

How did CCS(=O)(=O)N1CCC(C(=O)Nc2nnc(-c3ccccc3)o2)CC1 do in these assays?
Mtb MenB inh: -15; PV pol inh: 102; MbtI inh: 2

Results for Cc1[nH]c2ccccc2c1C ?
Mtb MenB inh: -19; PV pol inh: 99; MbtI inh: 11

Results for CC1CCCCC1Nc1n[nH]c(=S)s1 (centres undefined) ?
Mtb MenB inh: -78; PV pol inh: 97; MbtI inh: 28

Results for CC(C)c1cc(C(=O)O)n(C)n1 ?
Mtb MenB inh: 0; PV pol inh: 101; MbtI inh: -7

Results for N#CCn1c(C[S+]=C=N)nc2ccccc2c1=O ?
Mtb MenB inh: -40; PV pol inh: 100; MbtI inh: 84*

Results for Cc1cc(SCC(=O)N2CCN(C)CC2)nc(SCC(=O)N2CCN(C)CC2)n1 ?
Mtb MenB inh: 7; PV pol inh: 100; MbtI inh: 5

Results for COc1cc2nc(CN3CC(C)OC(C)C3)[nH]c(=O)c2cc1OC (centres undefined) ?
Mtb MenB inh: -3; PV pol inh: 103; MbtI inh: 7

How did CCOC(=O)NC(=S)Nc1ccc(OC)cc1 do in these assays?
Mtb MenB inh: -7; PV pol inh: 100; MbtI inh: -5

What do the screens show for `CC(C)(C)NC(=O)Nc1cc(C(F)(F)F)cc(C(F)(F)F)c1`?
Mtb MenB inh: -9; PV pol inh: 106; MbtI inh: 0

How did O=C(N/N=C/c1cc2c3c(c1O)CCCN3CCC2)c1ccncc1 do in these assays?
Mtb MenB inh: -192; PV pol inh: 105; MbtI inh: 19

How did COc1ccc(N2CCN(C(=O)c3cccnc3Nc3ccccc3F)CC2)cc1 do in these assays?
Mtb MenB inh: -7; PV pol inh: 102; MbtI inh: 5

What do the screens show for `Cc1cc(C(=O)COC(=O)c2ccc3c(c2)C(=O)N(CCC(C)C)C3=O)c(C)n1Cc1cccs1`?
Mtb MenB inh: 7; PV pol inh: 104; MbtI inh: -8

What do the screens show for `Cc1ccccc1Nc1nc(N)nc(CSc2ncnc3sc4c(c23)CCC4)n1`?
Mtb MenB inh: -17; PV pol inh: 97; MbtI inh: 1

How did Cc1cc(C)nc(SCCN(C)C)n1 do in these assays?
MbtI inh: -5

Results for CCOC(=O)c1oc2ccc(Br)cc2c1CSc1nc2ccccc2c(=O)[nH]1 ?
Mtb MenB inh: -13; PV pol inh: 101; MbtI inh: -9

What do the screens show for `CCc1nn(CC(=O)NCc2cc(Br)ccc2OC)c(=O)c2cc3sc(C)cc3n12`?
Mtb MenB inh: -24; PV pol inh: 102; MbtI inh: -2

Results for COc1ccc2c(c1)Cc1sc(NC(=O)c3ccccc3C)nc1-2 ?
PV pol inh: 83*

Results for CC(C)CN(C(=O)c1ccncc1)c1nc2ccccc2s1 ?
Mtb MenB inh: -7; PV pol inh: 87*; MbtI inh: 71*

How did Nc1sc2c(c1C(=O)Nc1ccc(Cl)cc1)CCC2 do in these assays?
Mtb MenB inh: -3; PV pol inh: 89*

What do the screens show for `Cc1ccc(N2C(=O)C3C4C=CC(CNC(=S)NCc5ccccc5)(O4)C3C2=O)cc1` (centres undefined)?
Mtb MenB inh: -46; PV pol inh: 105; MbtI inh: 0

How did COc1cc2ccccc2cc1C(=O)OCC(=O)c1ccc(Cl)cc1 do in these assays?
PV pol inh: 97; MbtI inh: -4
